This is part of a sample that, as a whole, favours compounds with a hit. Of some 79,000 tested, about 15% had one in any assay. Calls of active or inactive are those of the source. No stated cut-off is given here; in the data, active means growth inhibition above about 70%; inactive means the rest.
How the values were obtained:
[1] = NCI Yeast Anticancer Drug Screen. Data for the rad52 strain (AID 147);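 further: 0% = growth of vehicle-treated control cultures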; details: S. cerevisiae rad52 mutant growth inhibition, stronger effect = higher value
Method in brief: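 Read-out: growth inhibition versus vehicle-treated controls. Cells were a DNA repair-deficient yeast strain treated with compounds.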

[2] = NCI Yeast Anticancer Drug Screen. Data for the rad50EPP+ strain (AID 151);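 further: 0% = growth of vehicle-treated control cultures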; details: S. cerevisiae rad50 mutant strain, stronger effect = higher value
Method in brief: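 Growth inhibition read against vehicle controls in rad50EPP+ yeast, a strain altered in DNA damage repair, after compound exposure.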

[3] = NCI Yeast Anticancer Drug Screen. Data for the mgt1 strain (AID 153); details: S. cerevisiae mgt1 mutant growth inhibition, stronger effect = higher value
Method in brief: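 mgt1 yeast grown with test compound; read-out is growth inhibition versus vehicle-treated cultures.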

[4] = NCI Yeast Anticancer Drug Screen. Data for the rad50 strain (AID 155);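 further: 0% = growth of vehicle-only cultures of the same strain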; details: S. cerevisiae rad50 strain growth inhibition, stronger effect = higher value
Method in brief: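 Genetically altered yeast (DNA repair pathway); compound treatment; growth inhibition vs vehicle ctrl.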

[5] = NCI Yeast Anticancer Drug Screen. Data for the mec2-1 strain (AID 157); details: S. cerevisiae mec2-1 strain, stronger effect = higher value
Method in brief: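 Yeast mec2-1 mutant treated with compound. Readout: growth inhibition vs vehicle controls.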

[6] = NCI Yeast Anticancer Drug Screen. Data for the rad14 strain (AID 159);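 further: 0% = growth of vehicle-treated control cultures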; details: S. cerevisiae rad14 strain growth inhibition, stronger effect = higher value
Method in brief: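 Test compounds were applied to a repair-deficient yeast strain. Its growth was then compared with that of cultures given vehicle alone, and inhibition was expressed relative to those controls.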

[7] = NCI Yeast Anticancer Drug Screen. Data for the sgs1 mgt1 strain (AID 161);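 further: 0% = growth of cultures given vehicle only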; details: S. cerevisiae sgs1 mgt1 strain, stronger effect = higher value
Method in brief: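 Read-out: growth inhibition vs vehicle controls. Cells: mutant yeast strain deficient in DNA damage repair.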

[8] = NCI Yeast Anticancer Drug Screen. Data for the CLN2oe strain (AID 163);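 further: 0% = growth of vehicle-only control cultures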; details: S. cerevisiae CLN2oe strain, stronger effect = higher value
Method in brief: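 Read-out: yeast growth inhibition, expressed relative to vehicle-only controls. The strain bears an engineered cell-cycle alteration.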

[9] = NCI Yeast Anticancer Drug Screen. Data for the cln2 rad14 strain (AID 165);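 further: 0% = growth equal to vehicle treated cultures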; details: S. cerevisiae cln2 rad14 strain, stronger effect = higher value
Method in brief: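 cln2 rad14 yeast strain; compound exposure; growth inhibition read vs vehicle controls.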

[10] = NCI Yeast Anticancer Drug Screen. Data for the bub3 strain (AID 167); details: S. cerevisiae bub3 mutant strain, stronger effect = higher value
Method in brief: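 Yeast carrying a defined mutation is treated with each compound, and growth is compared with that of vehicle-exposed cells to give inhibition.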

[11] = NCI Yeast Anticancer Drug Screen. Data for the wt2 strain (AID 169);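 further: 0% = growth of vehicle-treated yeast cultures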; details: S. cerevisiae wt2 strain growth inhibition, stronger effect = higher value
Method in brief: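 Read-out: growth inhibition versus vehicle-treated control cultures after compound exposure of the yeast strain.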

[12] = NCI Yeast Anticancer Drug Screen. Data for the mlh1 strain (AID 171);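 further: 0% = growth of vehicle-treated control cultures of the same strain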; details: S. cerevisiae mlh1 strain growth inhibition, stronger effect = higher value
Method in brief: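 Read-out: growth inhibition versus vehicle controls. Strain: engineered yeast with a defined DNA repair or cell cycle defect, compound-treated.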

[13] = NCI Yeast Anticancer Drug Screen. Data for the sgs1 strain (AID 173);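 further: 0% = growth of vehicle-only control cultures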; details: S. cerevisiae sgs1 mutant, stronger effect = higher value
Method in brief: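 Read-out: yeast growth inhibition relative to vehicle controls, following compound exposure of a strain with a defined DNA repair/cell cycle alteration.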

[14] = NCI Yeast Anticancer Drug Screen. Data for the mlh1 rad18 strain (AID 175); details: S. cerevisiae mlh1 rad18 strain growth inhibition, stronger effect = higher value
Method in brief: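 Yeast w/ defined DNA-repair lesions; compound exposure; growth vs vehicle controls → % inhibition.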

[15] = NCI Yeast Anticancer Drug Screen. Data for the rad18 strain (AID 177); details: S. cerevisiae rad18 mutant growth inhibition, stronger effect = higher value
Method in brief: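 Readout: growth inhibition vs vehicle controls. Cells: genetically altered yeast strain, DNA repair defect.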

[16] = at 5.0 µM (retest, dose inferred, filed as 0.5)
[17] = at 50.0 µM (retest, dose inferred, filed as 5.0)

Measured: growth inhibition

CCOP(=O)(OCC)/C(C#N)=C/c1ccc(-c2ccc(F)cc2F)o1
active: [4]; [16] 75% | [4]; [17] 99% | [5]; [17] 99% | [5]; at 50.0 µM 70.8% | [7]; [17] 99% | [9]; [17] 99% | [10]; [17] 99% | [10]; at 50.0 µM 74.8% | [14]; [17] 99%
inactive: [1]; at 1.2 µM 2% | [1]; at 3.7 µM 4% | [1]; at 11.0 µM 4% | [1]; at 33.0 µM 4% | [1]; at 100.0 µM 4% | [2]; at 1.2 µM 0% | [2]; at 3.7 µM 1% | [2]; at 11.0 µM 3% | [2]; at 33.0 µM 0% | [2]; at 100.0 µM 5% | [3]; at 1.2 µM -5% | [3]; at 3.7 µM -4% | [3]; at 11.0 µM 0% | [3]; at 33.0 µM -10% | [3]; at 100.0 µM 0% | [4]; at 1.2 µM 2% | [4]; at 3.7 µM 2% | [4]; at 11.0 µM -9% | [4]; at 33.0 µM 3% | [4]; at 50.0 µM 39.8% | [4]; at 100.0 µM 5% | [5]; at 1.2 µM 2% | [5]; at 3.7 µM -4% | [5]; [16] 19% | [5]; at 11.0 µM -4% | [5]; at 33.0 µM -6% | [5]; at 100.0 µM -1% | [6]; at 1.2 µM -1% | [6]; at 3.7 µM -1% | [6]; at 11.0 µM -2% | [6]; at 33.0 µM -3% | [6]; at 100.0 µM 1% | [7]; [16] 35% | [7]; at 50.0 µM 63.1% | [8]; at 1.2 µM -1% | [8]; at 3.7 µM 1% | [8]; at 11.0 µM -6% | [8]; at 33.0 µM -7% | [8]; at 100.0 µM -1% | [9]; [16] 16% | [9]; at 50.0 µM 60.6% | [10]; at 1.2 µM -7% | [10]; at 3.7 µM -1% | [10]; [16] 26% | [10]; at 11.0 µM 4% | [10]; at 33.0 µM -3% | [10]; at 100.0 µM -2% | [11]; at 1.2 µM -2% | [11]; at 3.7 µM 0% | [11]; at 11.0 µM -1% | [11]; at 33.0 µM 1% | [11]; at 100.0 µM 1% | [12]; at 1.2 µM -1% | [12]; at 3.7 µM -7% | [12]; at 11.0 µM 3% | [12]; at 33.0 µM 0% | [12]; at 100.0 µM -1% | [13]; at 1.2 µM -2% | [13]; at 3.7 µM -4% | [13]; at 11.0 µM -3% | [13]; at 33.0 µM -4% | [13]; at 100.0 µM -1% | [14]; [16] 60% | [14]; at 50.0 µM 41.4% | [15]; at 1.2 µM -3% | [15]; at 3.7 µM -2% | [15]; at 11.0 µM -2% | [15]; at 33.0 µM -19% | [15]; at 100.0 µM 2%

O=C(O)CNC(c1ccccc1)(c1ccccc1)c1ccccc1
inactive: [1]; at 1.2 µM -9% | [1]; at 3.7 µM -2% | [1]; at 11.0 µM -2% | [2]; at 1.2 µM 11% | [2]; at 3.7 µM 4% | [2]; at 11.0 µM -6% | [2]; at 33.0 µM -3% | [2]; at 100.0 µM -5% | [3]; at 1.2 µM 19% | [3]; at 3.7 µM 13% | [3]; at 11.0 µM 16% | [4]; at 1.2 µM -10% | [4]; at 3.7 µM -2% | [4]; [16] 43% | [4]; at 11.0 µM -2% | [5]; at 1.2 µM -1% | [5]; at 3.7 µM 12% | [5]; [16] 35% | [5]; at 11.0 µM 6% | [6]; at 1.2 µM -2% | [6]; at 3.7 µM -6% | [6]; at 11.0 µM -6% | [7]; [16] 2% | [8]; at 1.2 µM -14% | [8]; at 3.7 µM -12% | [8]; at 11.0 µM -6% | [9]; [16] 18% | [10]; at 1.2 µM -5% | [10]; at 3.7 µM 13% | [10]; [16] -8% | [10]; at 11.0 µM 24% | [11]; at 1.2 µM -27% | [11]; at 3.7 µM -20% | [11]; at 11.0 µM -9% | [12]; at 1.2 µM -32% | [12]; at 3.7 µM -29% | [12]; at 11.0 µM -20% | [13]; at 1.2 µM 3% | [13]; at 3.7 µM 3% | [13]; at 11.0 µM 5% | [14]; [16] 37%
active: [1]; at 33.0 µM 92% | [1]; at 100.0 µM 98% | [3]; at 33.0 µM 87% | [3]; at 100.0 µM 96% | [4]; at 33.0 µM 87% | [4]; [17] 97% | [4]; at 50.0 µM 86.3% | [4]; at 100.0 µM 96% | [5]; at 33.0 µM 91% | [5]; [17] 91% | [5]; at 50.0 µM 90% | [5]; at 100.0 µM 99% | [6]; at 33.0 µM 90% | [6]; at 100.0 µM 98% | [7]; [17] 98% | [7]; at 50.0 µM 90.8% | [8]; at 33.0 µM 85% | [8]; at 100.0 µM 98% | [9]; [17] 99% | [9]; at 50.0 µM 86.3% | [10]; at 33.0 µM 94% | [10]; [17] 97% | [10]; at 50.0 µM 90.7% | [10]; at 100.0 µM 98% | [11]; at 33.0 µM 82% | [11]; at 100.0 µM 98% | [12]; at 33.0 µM 82% | [12]; at 100.0 µM 97% | [13]; at 33.0 µM 89% | [13]; at 100.0 µM 97% | [14]; [17] 91% | [14]; at 50.0 µM 89.9%

COc1ccc(-c2cc(-c3cc(C)cc(Cl)c3O)nc3[nH]c(=S)[nH]c(=S)c23)cc1
active: [1]; at 100.0 µM 72% | [3]; at 100.0 µM 94% | [4]; [17] 96% | [4]; at 50.0 µM 75.1% | [5]; at 50.0 µM 82.6% | [6]; at 100.0 µM 89% | [7]; at 50.0 µM 84.8% | [8]; at 100.0 µM 87% | [9]; [17] 76% | [10]; at 50.0 µM 70.5% | [11]; at 100.0 µM 87%
inactive: [1]; at 1.2 µM 1% | [1]; at 3.7 µM 4% | [1]; at 11.0 µM 6% | [1]; at 33.0 µM 15% | [2]; at 1.2 µM 3% | [2]; at 3.7 µM -5% | [2]; at 11.0 µM -14% | [2]; at 33.0 µM -15% | [2]; at 100.0 µM -15% | [3]; at 1.2 µM -1% | [3]; at 3.7 µM -2% | [3]; at 11.0 µM -3% | [3]; at 33.0 µM 25% | [4]; at 1.2 µM 3% | [4]; at 3.7 µM 5% | [4]; [16] -32% | [4]; at 11.0 µM 6% | [4]; at 33.0 µM 11% | [4]; at 100.0 µM 57% | [5]; at 1.2 µM 0% | [5]; at 3.7 µM 0% | [5]; [16] 2% | [5]; at 11.0 µM -2% | [5]; at 33.0 µM 2% | [5]; [17] 62% | [5]; at 100.0 µM 57% | [6]; at 1.2 µM 1% | [6]; at 3.7 µM 4% | [6]; at 11.0 µM 9% | [6]; at 33.0 µM 17% | [7]; [16] -13% | [7]; [17] 68% | [8]; at 1.2 µM -2% | [8]; at 3.7 µM -2% | [8]; at 11.0 µM -3% | [8]; at 33.0 µM -5% | [9]; [16] 44% | [9]; at 50.0 µM 65.5% | [10]; at 1.2 µM 2% | [10]; at 3.7 µM 4% | [10]; [16] -20% | [10]; at 11.0 µM 0% | [10]; at 33.0 µM 1% | [10]; [17] 63% | [10]; at 100.0 µM 58% | [11]; at 1.2 µM 0% | [11]; at 3.7 µM -4% | [11]; at 11.0 µM -4% | [11]; at 33.0 µM 6%

— PubChem BioAssay (NCI)
